Laboratory results: the emibetuzumab library of Makowski et al. (2022)
Some of the results follow. The hit rate among all sequences tested is not known here.

B1: VH:VL chains; a variant is named by its letters at X, in order (parent)
chain 1: QVQLVQSGAEVKKPGASVKVSCKASGYTFTDYXMHWVRQAPGQGLEWMGXVNPNXXXTTYNQKFEGRVTMTTDTSTSTAYMELRSLRSDDTAVYYCARXNXLDXWGQGTTVTVSS
chain 2: DIQMTQSPSSLSASVGDRVTITCSVSSSVSSIYLHWYQQKPGKAPKLLIYSTSNLASGVPSRFSGSGSGTDFTLTISSLQPEDFATYYCQVYSGYPLTFGGGTKVEIK

Variants of: B1
Experiment: yeast display scFab, FACS + sequencing
Details: with MET
In short: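 Heavy-chain CDR mutant scFab yeast surface library, enriched by two magnetic rounds on HGFR-Fc-coated Protein A beads and then by FACS. Cells were labelled with 1 nM HGFR-Fc in PBSB with 1% milk and anti-Myc for 3 h at room temperature, and the top 50% antigen-positive cells were gated. Round-3 sorted and input populations were deep sequenced in two replicates. Antigen binding call: positive if a sequence occurred in both antigen-positive samples, negative if it occurred only in input.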

| Variant | antigen binding call |
| --- | --- |
| SGREGDSA | no binding |
| DGGGNVSD | no binding |
| DEGGTDWV | no binding |
| SAREGYSV | no binding |
| DEARNAGA | no binding |
| FRTADVGV | no binding |
| FRGRGSGV | binds |
| FRTRSSGV | binds |
| FRAGSSGV | binds |
| FRGRSSGV | binds |
| VTKGGSSA | no binding |
| SEKKADWA | no binding |
| VTTKSDVA | no binding |
| VRTEDDVY | no binding |
| SEGRGSGV | no binding |
| FKGRGSGV | binds |
| VGGTSSSV | no binding |
| VRGTGSAD | no binding |
| VRGTGSWD | binds |
| VRGEGSWD | binds |
| VRGTGDWD | no binding |
| YTEGDDGV | no binding |

| Variant | antigen binding call |
| --- | --- |
| YTGGDDWV | no binding |
| DEGTDYAA | no binding |
| FKGRGDGS | no binding |
| FKGRGAGS | binds |
| FKTGDAWS | no binding |
| FKGRGAWS | binds |
| DATGGDGA | no binding |
| DKGGSSLD | no binding |
| YEGTGSAD | no binding |
| YTGTSSAD | no binding |
| YKGGSSAD | binds |
| YKGGSSLD | binds |
| DATGGSSA | no binding |
| YRRGDFWA | no binding |
| YKRGSAWD | binds |
| YKRGDAWA | binds |
| YKRGDAWD | binds |
| YTRGNAWA | no binding |
| YKRAAVWD | no binding |
| VKGTGVAY | no binding |
| YKGRGAAY | binds |
| VEGRGAVY | no binding |

| Variant | antigen binding call |
| --- | --- |
| VKGRGAAY | binds |
| YAGETFGA | no binding |
| SETGGFVV | no binding |
| DGGENDVY | no binding |
| YRRKGSGY | binds |
| ARTKGSGY | no binding |
| YTKEASGY | no binding |
| YRKGGSGY | binds |
| FRGRGSSY | binds |
| YRGRGSAY | binds |
| FRGRGAAY | binds |
| FRGRGSAY | binds |
| YEGGADVF | no binding |
| DAGAADAV | no binding |
| DTGTGSWD | no binding |
| VTEGGDAA | no binding |
| FTGRGAVA | no binding |
| FTGRGAAA | binds |
| FTRAGAAA | no binding |
| FKGRGAAY | binds |
| SEARSDSV | no binding |
| YRAGDSGY | binds |

| Variant | antigen binding call |
| --- | --- |
| VKAGDAVY | no binding |
| DRAGDDGY | no binding |
| VRAGDSGY | binds |
| YTGTSDLA | no binding |
| FRGRGVGA | binds |
| FRGRGYGA | no binding |
| FRGRGAGA | binds |
| YRGRGVGA | binds |
| ARGGDDGA | no binding |
| ATGTGSGA | no binding |
| VKGKGDLA | no binding |
| VGGTSSGA | no binding |
| VRGTGSGA | binds |
| VGGTGSGA | no binding |
| VAEKGSGA | no binding |
| VTGEDSLA | no binding |
| VRGKGSGA | binds |
| VRGKGSLA | binds |
| FERTSVWF chain 1 L45F | no binding |
| SAGGDYVF | no binding |
| YTTRGSWV | no binding |
| YTGEGDGV | no binding |

| Variant | antigen binding call |
| --- | --- |
| YRGESAWV | binds |
| YRGRSAWV | binds |
| YRGEGDAA | no binding |
| YRGEGDAV | binds |
| DREEGDAV | no binding |
| YTGEGSWV | binds |
| VTKAASWV | no binding |
| SEEASAVY | no binding |
| DKTGDDGS | no binding |
| YRGEGAWV | binds |
| YRGRSASS | binds |
| YRGRDASA | binds |
| YRGRDDLA | no binding |
| YRGRDSSS | binds |
| YRGAAASS | binds |
| VEGAAAGS | no binding |
| ATGEGDGV | no binding |
| SEARSFGV | no binding |
| YRGRSAGS | binds |
| YRGRDASS | binds |
